POLB inh – qHTS Assay for Inhibitors of DNA Polymerase Beta | P06746 | Pol beta primer extension/strand displacement, fluorescence kinetic | Potency, µM (highest dose often 114 µM), without a hit: top-dose activity change, negative = inhibition, hits mostly inhibitors | actives 1.3% (n = 340,000) | AID 485314, 2010; further: potency means the concentration at half of the fitted maximal effect; on the % scale 0 is the no-effect control and ±100 the full control effect
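Pol beta (10 nM) and compounds were preincubated 15 min at room temperature, then 50 nM substrate (final) started primer extension/strand displacement. Reads were taken at 0 and 10 min; concentration-response data were fitted to a four-parameter Hill equation.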
Pol iota inh – qHTS for Inhibitors of Polymerase Iota | Pol iota fluorescent replication assay, 10 min | actives 1% (n = 390,000) | Potency, µM (series often up to 115 µM), inactives show at the highest dose activity, negative = inhibition, usual class: inhibitors; further: potency means the concentration at half of the fitted maximal effect
Target sequence (Q9UNA4 whole entry, looked up): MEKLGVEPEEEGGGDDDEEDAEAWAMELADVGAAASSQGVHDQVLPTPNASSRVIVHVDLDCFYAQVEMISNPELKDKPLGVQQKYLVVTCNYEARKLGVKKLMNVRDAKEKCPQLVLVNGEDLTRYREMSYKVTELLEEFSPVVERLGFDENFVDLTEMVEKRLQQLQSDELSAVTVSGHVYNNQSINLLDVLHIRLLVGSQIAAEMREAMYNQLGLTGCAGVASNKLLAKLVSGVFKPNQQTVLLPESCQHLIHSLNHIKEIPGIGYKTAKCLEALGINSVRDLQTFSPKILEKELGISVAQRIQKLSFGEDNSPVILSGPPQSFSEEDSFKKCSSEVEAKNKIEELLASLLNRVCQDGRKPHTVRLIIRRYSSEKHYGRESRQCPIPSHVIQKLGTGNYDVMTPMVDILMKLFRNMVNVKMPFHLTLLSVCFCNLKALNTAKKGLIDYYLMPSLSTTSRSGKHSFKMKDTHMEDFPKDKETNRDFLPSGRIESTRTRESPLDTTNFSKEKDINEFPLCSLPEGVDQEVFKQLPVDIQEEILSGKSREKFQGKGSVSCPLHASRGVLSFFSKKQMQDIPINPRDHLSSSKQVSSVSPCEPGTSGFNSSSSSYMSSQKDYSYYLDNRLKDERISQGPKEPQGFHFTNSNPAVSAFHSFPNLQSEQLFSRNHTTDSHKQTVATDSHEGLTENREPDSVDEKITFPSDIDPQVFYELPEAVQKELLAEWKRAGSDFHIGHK
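Pol iota at 10 nM preincubated 15 min with compounds at room temperature; reaction started with fluorescent substrate, 50 nM final. Fluorescence read kinetically at 0 and 10 min; buffer-only wells as negative control.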
Pol eta inh-1 – qHTS for Inhibitors of Polymerase Eta; DNA polymerase eta (Homo sapiens), Q9Y253; recombinant Pol eta, fluorescent DNA replication assay; Potency, µM (titrated, usually from 114 µM), for inactives: at the top dose activity change, negative = inhibition, actives largely listed as inhibitors; actives 1.2% (n = 390,000); AID 588591, 2011; further: potency means the concentration at half of the fitted maximal effect; on the % scale 0 is the no-effect control and ±100 the full control effect
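Pol eta at 10 nM preincubated with compounds 15 min at room temperature; reaction started with fluorescent substrate (50 nM final) and read kinetically at 0 and 10 min.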
PI5P4K alpha inh – qHTS for Inhibitors of phosphatidylinositol 5-phosphate 4-kinase (PI5P4K); Phosphatidylinositol 5-phosphate 4-kinase type-2 alpha (Homo sapiens), P48426; PI5P4Kalpha enzyme, ADP-Glo luminescence, 60 min; hits give low values; max response, %; actives 1.2% (n = 330,000); active means max response of -50% or lower; inconclusive means between -30% and -50%; inactive means -30% or higher; further: value at the top dose of about 77 µM; on the % scale 0 is the no-effect control and ±100 the full control effect
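Compounds were pin-transferred onto PI5P4Kalpha and substrate in HEPES pH 7.4 buffer with EGTA, CHAPS and 5% DMSO. ATP (5 microM final) started the reaction, which ran 60 minutes at room temperature before ADP-Glo detection.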
Pol kappa inh-1 – qHTS for Inhibitors of Polymerase Kappa. DNA polymerase kappa (Homo sapiens), Q9UBT6. purified Pol kappa, fluorescent DNA synthesis assay, 10 min. Potency, µM (top dose mostly 107 µM), without a hit: at the top dose activity, negative = inhibition, actives largely listed as inhibitors. actives 0.53% (n = 400,000); further: potency means the concentration at half of the fitted maximal effect; on the % scale 0 is the no-effect control and ±100 the full control effect
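Inhibition of 10 nM Pol kappa is measured by a fluorescent read-out at 0 and 10 min following addition of 50 nM substrate (final), with a 15-min room-temperature compound preincubation.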
12-LOX inh – Primary qHTS assay for inhibitors of human arachidonate 12S-lipoxygenase (ALOX12): Round 2 | purified 12hLO, xylenol orange hydroperoxide absorbance | Potency, µM (top dose mostly 108 µM), for inactives: top-dose activity change, negative = inhibition, hits mostly inhibitors | actives 1.1% (n = 580,000) | AID 1671190, 2021; further: potency means the concentration at half of the fitted maximal effect; on the % scale 0 is the no-effect control and ±100 the full control effect
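Purified human 12hLO at 150 nM in 25 mM Hepes, 0.01% Triton X-100, pH 7.0, preincubated 15 min at room temperature with compound. Reaction started with 40 uM arachidonic acid, 30 min at room temperature. Hydroperoxide measured by Fe-xylenol orange, 573/405 nm absorbance ratio.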
Pol kappa inh-2 – qHTS for Inhibitors of Polymerase Kappa: Confirmatory Assay for Cherry-picked Compounds; AID 720501, 2013; Potency, µM, usual class: inhibitors; purified Pol-kappa, fluorescent strand-displacement substrate; shares compounds with Pol eta inh-1; actives 76% (n = 920); further: potency means the concentration at half of the fitted maximal effect
Pol eta inh-2 – qHTS for Inhibitors of Polymerase Eta: Confirmatory Assay for Cherry-picked Compounds | shares compounds with Pol eta inh-1 | Pol eta primer extension, TAMRA/BHQ fluorescence, 10 min | Potency, µM, most hits filed as inhibitors | actives 64% (n = 2,600); further: potency means the concentration at half of the fitted maximal effect
ADP-Glo interf – qHTS for Inhibitors of PI5P4K: ADP-Glo counter assay. shares compounds with PI5P4K alpha inh. ADP-Glo detection counter-screen, luciferase luminescence, no enzyme. Potency, µM (highest dose often 76.9 µM), for inactives: top-dose activity change, negative = inhibition, most hits filed as inhibitors. 1,100 tested, under 10 active
Active calls of the source: *; ? = inconclusive; . = no result shown; [ ] = dose if it differs, or a comment. In the library only some 2.9% were active in any assay of this set; here they are far more common. Unless noted, the call rests on the fitted dose curve; in most records, active means well fitted curve in the direction sought with a large enough effect; inconclusive means small, poorly fitted or top-dose-only effect, or another doubt; inactive means no such curve, though single readings can be large; an effect the other way counts as inactive or inconclusive.

SMILES | POLB inh | Pol iota inh | Pol eta inh-1 | PI5P4K alpha inh | Pol kappa inh-1 | 12-LOX inh | ADP-Glo interf | others
O=C(O)COc1ccccc1C(Nc1ccccn1)c1cc(Cl)c2cccnc2c1O (centres undefined) | -6% | -8% | 50µM* | -72* | -14% | ? | -1% | Pol eta inh-2=?
COc1ccc2ccccc2c1C1CC(=O)N2CN(C3CCCCC3)CSC2=C1C#N (centres undefined) | 89µM* | ? | ? | -56* | -44% | 18µM* | -5%
O=C(c1ccc(Br)o1)N1CCN(C2CCN(Cc3ccccn3)C2=O)CC1 (centres undefined) | . | . | . | . | . | 44% | .
COc1cccc(/C=C2\Oc3cc(OC(=O)N4CCOCC4)ccc3C2=O)c1 | 1% | 78% | -14% | 0 | 0% | -15% | .
NC(=O)c1c(NC(=O)C2c3ccccc3Oc3ccccc32)sc2c1CCCCC2 | 45µM* | ? | 35µM* | -54* | -28% | -19% | 4% | Pol eta inh-2=?
c1ccc2c(OCCCCN3CCOCC3)cccc2c1 | 18% | ? | -98% | -14 | ? | ? | 1%
O=C(CSc1nc(=O)n2cc(Cl)ccc2n1)Nc1ccc2c(c1)OCCO2 | . | -19% | 28µM* | -54* | -44% | ? | -4% | Pol eta inh-2=?
COc1ccc(-c2cccc(CN3CCCC(C)(NC(C)=O)C3)c2)cc1OC (centres undefined) | . | . | . | . | . | -9%[176 µM] | .
NC(=O)c1cc(-c2ccc(Br)cc2)nc2ccccc12 | . | . | . | . | . | -21% | .
CCN(CC)C1c2cccc3cccc(c23)C1NS(=O)(=O)c1ccccc1 (centres undefined) | . | . | . | . | . | -30% | .
CCNS(=O)(=O)c1ccc(C)c(C(=O)Nc2cccc3c2CCCC3)c1 | . | . | . | . | . | 19% | .
Cc1c(CCC(=O)N2CCCC2)c(=O)oc2c(C)c(O)ccc12 | . | . | . | . | . | 18% | .
CCOc1ccc(S(=O)(=O)N(C(=O)c2ccco2)c2cc3sc(=O)oc3c3ccccc23)cc1 | 0% | ? | -19% | -58* | -8% | 32µM* | 2%
CCC[n+]1c2ccccc2cc2ccccc21 | -17% | ? | -8% | -20 | -1% | ? | .
COc1cc(/C=C2\C(=N)N3N=C(S(C)(=O)=O)SC3=NC2=O)ccc1OC(=O)c1cccs1 | -3% | -5% | ? | -24 | -4% | ? | .
O=C1NC(c2cc(Cl)cc([N+](=O)[O-])c2O)Nc2ccccc21 (centres undefined) | -5% | -23% | -12% | -79* | 1% | -8% | 6%
C=CCNC(=S)NNC(=O)c1ccc(C)c(Cl)c1 | -25% | 6% | -19% | -1 | -19% | 17% | .
Cc1cccc(C)c1OCc1cc(=O)n2c(-c3ccccc3)csc2n1 | -13% | 18% | -3% | . | -5% | ? | .
Cc1cccc(NC(=O)CSc2nc(-c3cccs3)nc3cc(=O)[nH]n23)c1 | ? | ? | -8% | . | -31% | -20% | .
Fc1cccc(Cc2c(-c3ccco3)nc3ccc(Cl)cn23)c1 | . | . | . | -51* | . | . | -4%
O=C(NC1CCN(C(=O)c2ccc3ccccc3n2)CC1)c1ccccc1 | . | . | . | . | . | -10% | .
Cc1cc(C(=O)Nc2sccc2C#N)c2ccccc2n1 | 2% | ? | 45µM* | -73* | -38% | -1% | 1% | Pol eta inh-2=?
Cc1ccc(-c2cc(C(=O)O)c3cc(Br)ccc3n2)o1 | 22µM* | ? | 20µM* | -69* | ? | 16µM* | 0%
O=C(O)c1cc(-c2ccc(-c3c(-c4ccc5c(c4)OCO5)noc3-c3ccsc3)cc2)nc2ccccc12 | -15% | ? | 79µM* | -71* | -30% | ? | 0% | Pol kappa inh-2=?
CCCNc1nc2ccccc2nc1C(=O)Nc1ccccc1 | . | . | . | . | . | -12% | .
SMILES | POLB inh | Pol iota inh | Pol eta inh-1 | PI5P4K alpha inh | Pol kappa inh-1 | 12-LOX inh | ADP-Glo interf | others
Cc1csc(NC(=O)CSc2sc3c(O)cc(=O)[nH]c3c2C#N)n1 | 45µM* | 7.9µM* | 18µM* | -81* | 28µM* | ? | 5% | Pol kappa inh-2=?;Pol eta inh-2=?
COc1cc2c(cc1OC)CN(C(=O)CCc1ncc(-c3c(F)cccc3F)o1)CC2 | . | . | . | . | . | 15% | .
Cc1ccc(-c2csc(NC(=O)c3ccno3)n2)cc1 | 14µM* | ? | 45µM* | -53* | -24% | -16% | -3% | Pol eta inh-2=?
COc1ccc(C=CC(=O)c2ccc([N+](=O)[O-])cc2)cc1 | . | 23% | -18% | -8 | -6% | -5% | .
COc1ccc2nc(-c3ccco3)c(-c3ccco3)nc2c1 | 22µM* | ? | 3.2µM* | -58* | ? | 18µM* | -3%
Cc1ccc(-c2csc(NS(=O)(=O)c3cccc(F)c3)n2)o1 | . | ? | 25µM* | -68* | ? | 16µM* | 2% | Pol eta inh-2=?
Cc1ccc(Cl)cc1N1CCN(C(=O)c2noc3c2CCc2sccc2-3)CC1 | . | . | . | . | . | -12% | .
Cc1cc(C(=O)Nc2cccc3c2O[C@@H](CN(C)S(C)(=O)=O)[C@H](C)CN([C@@H](C)CO)C3=O)n(C)n1 | . | -5% | -7% | 0 | -8% | 1% | 2%
COCCn1c(CCC(=O)Nc2ccc(F)c(F)c2)nc2c1c(=O)[nH]c(=O)n2CC(C)C | . | . | . | . | . | 6% | .
CCOc1ccc(NC(=O)Cn2nnc(C(=O)NCCc3ccccc3)c2N)cc1 | ? | ? | ? | . | ? | -15% | . | Pol kappa inh-2=?
COc1ccc(NC(=O)N2CCC(N(C)S(C)(=O)=O)CC2)cc1 | . | . | . | . | . | 29% | .
CN1CCc2nc3sc(C(=O)Nc4c(F)cccc4F)c(N)c3cc2C1 | -3% | 37% | -28% | . | -15% | -1% | .
Cc1cccc(Nc2nc(NCc3ccco3)c3ccccc3n2)c1 | 5% | -1% | -11% | . | -2% | ? | 2%
